# Records with an inconclusive call do not appear. Calls of active or inactive are those of the source. Rule for the calls: active = hit-call score of the fitted dose curve at least 0.9, where 1 is the maximum; inconclusive = response in the unintended direction; inactive = score below 0.9.
# Biological target: Luciferin 4-monooxygenase (Photinus pyralis) (UniProt P08659)
# Test: CCTE_Simmons_QuantiLum_inhib_2: CCTE's Firefly Luciferase Inhibition Assay, Simmons Lab (AID 2283767);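 for AC50: potency for inhibitors that lower luciferase luminescence relative to DMSO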
# Procedure: CCTE_Simmons_QuantiLum_inhib_2 is a biochemical, single-readout assay that uses purified luciferase enzyme in a cell-free assay.Measurements were taken 0.5 hour after chemical dosing in a 384-well plate.CCTE_Simmons_QuantiLum_inhib_2 is the assay component measured from the CCTE_Simmons_QuantiLum_inhib_2 assay. It is designed to make measurements of enzyme activity, a form of enzyme reporter, as detected with bioluminescence signals by Luciferase-coupled Quantilum levels technology. This is a secondary assay to CCTE_Simmons_AUR_TPO to evaluate nonspecific enzyme inhibition.Data from the assay component CCTE_Simmons_QuantiLum_inhib_2 was analyzed at the endpoint, CCTE_Simmons_QuantiLum_inhib_2, in the positive analysis fitting direction relative to DMSO as the negative control and baseline of activity. Using a type of enzyme reporter, measures of enzyme activity for loss-of-signal activity can be used to understand inhibition of firefly luciferase. This is an assay endpoint to indicate nonspecific protein inhibition for comparison to aeid 1508 for thyroperoxidase inhibition. To generalize the intended target to other relatable targets, this assay endpoint is annotated to the oxidoreductase intended target family, where the subfamily is monooxygenase.
# Quanti-Lum recombinant luciferase (Promega; Madison, Wisconsin) was diluted to 76.9 ng/ml with 200mM potassium phosphate buffer supplemented with 1 mg/ml bovine serum albumin and 65ul (5ng recombinant luciferase) per well was dispensed into opaque, white 384-well plates (Greiner, BioExpress) using an automated liquid handler (BioTek MicroFlo) with a plastic 5 ul tubing cassette. Test compounds were administered using the HDRT as described earlier to achieve a 0.5% final DMSO concentration. Microplates were incubated at 37C in the dark for 30min to mimic the AUR-TPO assay conditions. Luciferase detection reagent (25 ul per well; 9.2 mM dithiothreitol, 75uM Coenzyme A, 147uM dATP, 150uM D-luciferin, 8.9 mM Tricine, 297uM (MgCO3)4.Mg(OH)2.5H20, 742uM MgSO4, 27.8uM EDTA, pH 7.8, final assay concentrations) was then added using a BMG Clariostar plate reader equipped with syringe injectors (BMG LabTech; GmbH). Plates were read using a kinetic luminescence protocol (top read) whereby each well was individually injected with luciferase detection reagent immediately prior to measurement. Three biological replicates of technical singles were run for every chemical concentration tested. A titrated range of LUCINH2 served as a positive control on each plate of the luciferase inhibition screening assay. Test chemicals were administered as a titrated series of 8 concentrations from 5 nM up to 87.5 uM [final] for 30 minutes prior to single endpoint detection. Dimethylsulfoxide [DMSO] was used as the vehicle control. Luciferase Inhibitor I [2-(5-(2-Methoxyphenyl)-1,2,4-oxadiazol-3-yl)pyridine] was used as the positive control and was administered as a titrated series of 8 concentrations from 1 nM up to 100 uM [final].
# Luciferin 4-monooxygenase (Photinus pyralis), sequence (P08659 whole entry, looked up): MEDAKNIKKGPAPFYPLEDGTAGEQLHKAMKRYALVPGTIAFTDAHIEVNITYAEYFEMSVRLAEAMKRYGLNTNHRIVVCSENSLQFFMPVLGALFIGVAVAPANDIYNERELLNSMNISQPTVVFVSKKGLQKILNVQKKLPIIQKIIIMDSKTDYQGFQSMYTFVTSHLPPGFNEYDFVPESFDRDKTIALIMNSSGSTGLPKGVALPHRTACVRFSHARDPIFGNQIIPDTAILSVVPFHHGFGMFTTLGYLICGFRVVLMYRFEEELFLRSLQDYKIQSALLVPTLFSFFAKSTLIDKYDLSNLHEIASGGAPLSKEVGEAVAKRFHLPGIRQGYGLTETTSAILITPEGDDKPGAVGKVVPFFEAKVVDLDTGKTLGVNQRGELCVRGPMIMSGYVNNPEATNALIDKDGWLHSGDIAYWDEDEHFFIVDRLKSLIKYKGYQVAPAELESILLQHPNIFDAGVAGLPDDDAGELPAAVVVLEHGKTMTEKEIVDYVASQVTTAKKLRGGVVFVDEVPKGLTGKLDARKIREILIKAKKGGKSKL
Compound,outcome,AC50
Cc1ccc(C)c(O)c1C,inactive,–
CNC(=O)[C@H]1O[C@@H](n2cnc3c(NCc4cc(Cl)ccc4OCc4cc(C)no4)ncnc32)[C@H](O)[C@@H]1N,inactive,–
CN[C@H]1CC[C@@H](c2ccc(Cl)c(Cl)c2)c2ccc(S(N)(=O)=O)cc21,–,10.7 µM (active)
Nc1ccccc1N,–,24.8 µM (active)
Cc1cc(NC(=O)C(=O)O)cc(C)c1Oc1ccc(O)c2c1CCC2,–,79.3 µM (active)
Cc1c(C(=O)O)c(O)cc2c1C(=O)c1c(O)c([C@@H]3O[C@H](CO)[C@@H](O)[C@H](O)[C@H]3O)c(O)c(O)c1C2=O,–,18.5 µM (active)
CCCCC(CC)COC(=O)CC(C(=O)OCC(CC)CCCC)S(=O)(=O)O (stereo unspecified),–,13.1 µM (active)
COc1ccc(C)cc1N,inactive,–
COc1cc(S(=O)(=O)O)c(C)cc1N=Nc1c(O)ccc2cc(S(=O)(=O)O)ccc12,–,10.7 µM (active)
Cc1cc(=O)[nH]c(=S)[nH]1,–,53.8 µM (active)
Nc1ccc(S(=O)(=O)c2ccc(N)cc2)cc1,inactive,–
Cc1ccc(N(C)C)cc1,inactive,–
Nc1nc(N)c2nc(CNc3ccc(C(=O)N[C@@H](CCC(=O)O)C(=O)O)cc3)cnc2n1,inactive,–
CC(C)(C)c1cc(O)c(C(C)(C)C)cc1O,inactive,–
Cc1oc(-c2ccccc2)nc1CCOc1cccc2c1ccn2CCC(=O)O,inactive,–
CC1=C(/C=C/C(C)=C/C=C/C(C)=C/CO)C(C)(C)CCC1,inactive,–
CCOc1ccc2c(c1)C(C)=CC(C)(C)N2,inactive,–
Oc1ccc2ccccc2c1N=Nc1ccccc1,–,12.6 µM (active)
C=CCc1ccc(O)c(OC)c1,inactive,–
CC=Cc1ccc(O)c(OC)c1,inactive,–
CCNc1cccc(C)c1,inactive,–
O=c1c(O)c(-c2ccc(O)c(O)c2)oc2cc(O)cc(O)c12,–,53.8 µM (active)
Cc1cccc(C)c1O,inactive,–
C[C@]12C=CC(=O)C=C1CC[C@@H]1[C@@H]2C(=O)C[C@@]2(C)[C@H]1CC[C@]2(O)C(=O)CO,inactive,–
CN1CCCC1=O,inactive,–
CCCc1cc(=O)[nH]c(=S)[nH]1,inactive,–
